Experimental data as given in PubChem BioAssay AID1259343 (VanderVen Lab, College of Veterinary Medicine, Cornell …, 2017).
Out of some 6,200 compounds screened, about 2,900 (47%) were called active. So high a share suggests a set chosen from earlier hits. The list shows a part of the results. Unmarked numbers belong to inactive results. No stated cut-off is given here; in the data, active means inhibition above about 50%; inactive means the rest.

Assay: Mycobacterium tuberculosis growth inhibition, primary screen (AID 1259343)
Conditions: inhibition: at 10 µM, stronger effect = higher value; outcome: 10 uM

Row | SMILES | inhibition
1 | O=Cc1ccc(-c2ccc(Cl)cc2Cl)[nH]1 | 91.2% (active)
2 | COc1ccc(-n2nc3ccc(N)cc3n2)cc1 | -45%
3 | O=C(Nc1nnc(-c2ccc3c(c2)OCCO3)o1)c1cccc2ccccc12 | 98.7% (active)
4 | CC1(CCc2ccccc2)CCN(c2cn[nH]c(=O)c2Cl)C1 (configuration not stated) | 71.2% (active)
5 | COc1cccc(C(=O)Oc2ccc(C(=O)COC(=O)C3CC(=O)N(C4CCCCC4)C3)cc2)c1 (configuration not stated) | -11.2%
6 | Fc1ccc(CSc2ncnc3c2nnn3Cc2ccc(F)cc2)cc1 | -6.41%
7 | CCCc1cc(=O)[nH]c(-n2nc(C)cc2NC(=O)C2c3ccccc3Oc3ccccc32)n1 | 99% (active)
8 | Cc1cccc(C)c1OCC(O)Cn1cnc2ccc(Br)cc2c1=O (configuration not stated) | 33.4%
9 | CCN(CC)c1ccc(/C=C2\SC(=S)N(NC(=O)c3ccc(OC)cc3)C2=O)cc1 | 8.8%
10 | O=C(NCCc1ccc(O)cc1)Nc1cccc2c1CCCC2 | 7.1%
11 | CCOC(=O)C1(CCOc2ccccc2)CCN(Cc2cc3ccccc3[nH]2)CC1 | inactive
12 | CCCCNC(=S)N(C)N=Cc1sccc1C | 29%
13 | O=C(NC12CC3CC(CC(C3)C1)C2)c1cccs1 | 98.1% (active)
14 | CCOc1ccc(Br)c(C=Nc2ccc3oc(=O)ccc3c2)c1O | 81.3% (active)
15 | CC(=NNS(=O)(=O)c1cc(C)ccc1C)c1ccc2c(c1)Nc1ccccc1S2 | 57.9% (active)
16 | Cc1cc2ncn(CCCOc3ccccc3)c2cc1C | 36.7%
17 | O=S(=O)(CCCOc1ccc2c(c1)OCO2)N1CCCCC1 | 88.8% (active)
18 | O=C1NC(=NC2CCCC2)SC1=Cc1cc2c(cc1Br)OCO2 | 63.1% (active)
19 | CCCCc1nnc(NC(=O)C2Cc3ccccc3S2)s1 (configuration not stated) | 54.4% (active)
20 | CC(=O)/C(=N/Nc1ccc(C)cc1)N1CCOCC1 | 94.7% (active)
21 | Clc1cccc(C2Nc3cccc4cccc(c34)N2)c1Cl | 97.7% (active)
22 | O=C1NC(=Nc2ccccc2Cl)S/C1=C\c1ccsc1 | 59.3% (active)
23 | Cc1cc(NC(=O)c2cc3ccccc3o2)n(-c2nc(C)c(C)c(=O)[nH]2)n1 | -29.9%
24 | CCOC(=O)CN1C(=O)CSC1=CC#N | 26.1%
25 | O=C(CCc1ccccc1)N1CCC(c2nc(-c3ccc(C(F)(F)F)cc3)no2)CC1 | 83.2% (active)
26 | Cc1ccc(OCc2cc(C(=O)NCCc3ccc(C(F)(F)F)cc3)no2)cn1 | 68.3% (active)

Row | SMILES | inhibition
27 | CN(CC(N)=O)S(=O)(=O)c1cc2cc(Cl)ccc2s1 | 90.5% (active)
28 | c1ccc(Cc2nnc3sc(-c4ccco4)nn23)cc1 | 21.3%
29 | O=C(C1=C2SC=C(c3ccc(Br)cc3)N2CC1)c1ccc2c(c1)OCO2 | -40.9%
30 | O=C(Nc1nnc(C2CC(=O)N(c3ccccc3)C2)o1)C1=COCCO1 (configuration not stated) | 93.6% (active)
31 | Cc1ccccc1-c1noc(-c2cccc(NC(=O)CCN3CCCO3)c2)n1 | 19.4%
32 | O=C(Cc1cc(-c2ccc(F)cc2)on1)NCCC1=CCCCC1 | 36.7%
33 | O=C(CN1CCN(C(=O)C2CCCO2)CC1)Nc1ccc(-c2ccccc2)cc1 (configuration not stated) | 4.56%
34 | Cn1cc(-c2nc(C(=O)NC34CC5CC(CC(C5)C3)C4)cs2)cn1 | 31.8%
35 | Cc1cc(C)cc(NC(=O)c2c[nH]c3c(c(C)nn3-c3ccccc3)c2=O)c1 | 45.9%
36 | Cc1nc(-c2ccccn2)[nH]c(=O)c1CC(=O)N1CCc2ccccc2C1 | 67.7% (active)
37 | O=[N+]([O-])c1cc(NC(=S)NC2CCCCC2)ccc1Cl | 99.3% (active)
38 | O=C1NC(=S)SC1=Cc1ccc(F)cc1 | 32.6%
39 | CCOC(C)C(=O)Nc1nc2c(s1)CC(c1ccccc1)CC2 (configuration not stated) | 35.4%
40 | O=C(NC1CCCCC1)c1c(O)nc2ccccn2c1=O | 42.4%
41 | CCOC(=O)c1ccc(NC(=O)CSc2nc(=O)n3ccccc3n2)cc1 | 90.4% (active)
42 | Clc1ccc(-c2noc(CN3CCCN(c4ncccn4)CC3)n2)cc1 | 77.6% (active)
43 | O=P(Nc1cccc(F)c1)(Oc1ccccc1F)Oc1ccccc1F | 22%
44 | CN(C)c1ccc(CNC(=O)c2ccc3c(c2)CCCC3)cc1 | -5.89%
45 | Cc1nc(-c2ccc(CCNC(=O)c3cc(F)cc(F)c3)s2)cs1 | 35.7%
46 | Cc1ccc(S(=O)(=O)Nc2nc(-c3ccc(F)c(F)c3)cs2)cc1 | 80.1% (active)
47 | C(=Nn1c(-c2ccccc2)csc1=NCc1ccccc1)c1cccnc1 | 28.2%
48 | Cc1ccc(NC2OC(CO)C(O)C(O)C2O)cc1Br (configuration not stated) | 84.8% (active)
49 | N#Cc1ccc(Nc2ccc(OC3CCCC3)cc2)nc1 | 93.4% (active)
50 | Cc1ccc(F)c(OCC2CN(CC(C)O)CCO2)c1 (configuration not stated) | 102% (active)
51 | NC(=O)c1ccsc1NC(=O)c1ccc([N+](=O)[O-])s1 | -3.4%
52 | CCN(CC)S(=O)(=O)c1cccc(S(=O)(=O)c2ccc(Cl)c(Cl)c2)c1 | 1.03%

Row | SMILES | inhibition
53 | CCC1CCc2sc(C(=O)N=c3sccn3C)cc2C1 (configuration not stated) | 37.3%
54 | CCCn1c(=O)c2c(nc3n2CCCN3Cc2ccccc2)n(C)c1=O | 33.4%
55 | CN(CC(O)COCc1ccc2c(c1)OCO2)c1ncc(C(F)(F)F)cc1Cl (configuration not stated) | 78% (active)
56 | O=C(OCC(=O)N1CCN(c2ccc(F)cc2)CC1)c1ccc(O)cc1 | 87.3% (active)
57 | FC(F)(F)c1ccc(Cn2ccnc2CNC2CCCCC2)cc1 | 21.3%
58 | CC1(C)C2CCC1(C)C(NC(=O)Nc1nnc(C3CC3)s1)C2 (configuration not stated) | 41%
59 | O=C(C=Cc1cccs1)c1cccs1 | 15.1%
60 | CC(C)COc1ccc(NC(=O)c2ccnnc2)cc1Cl | 50.1% (active)
61 | Cc1ccc(COc2ccc3c(C4CC4)noc3n2)cc1 | 46.7%
62 | Cc1nc(-n2nc(C3CC3)cc2NC(=O)c2cccc(F)c2)[nH]c(=O)c1C | 100% (active)
63 | O=C(NCCC1=CCCCC1)c1c(O)nc2sccn2c1=O | 83.9% (active)
64 | C=CCN=c1scc(-c2ccc(OC(F)F)cc2)n1N=C(C)c1ccc2c(c1)OCCO2 | 87% (active)
65 | COc1ccc(/C=N\Nc2nc(-c3ccc4c(c3)OCCO4)cs2)cc1OC | 85.6% (active)
66 | Cc1ccc(-c2cc(C(=O)O)n3nc(C(C)(C)C)cc3n2)cc1 | 103% (active)
67 | O=C(O)c1oc2ccc(Cl)cc2c1-n1cccc1 | 90.5% (active)
68 | O=C(NCc1ccco1)c1cc(-c2cccs2)on1 | 35.1%
69 | CCCC1CCC(c2ccc(C#N)c(=O)[nH]2)CC1 (configuration not stated) | 89.8% (active)
70 | O=C(C=Cc1ccc(OC(F)F)cc1)c1ccc(O)cc1 | 81.8% (active)
71 | Cc1cccc(NC(C)c2nnc(-c3cccs3)o2)c1C (configuration not stated) | 61.2% (active)
72 | Cc1nc(-n2nc(-c3cccs3)cc2NC(=O)c2ccc(F)cc2)[nH]c(=O)c1C | 99.3% (active)
73 | O=C(NCCC12CC3CC(CC(C3)C1)C2)c1ccc2c(=O)n3c(nc2c1)CCCCC3 | 67% (active)
74 | Cc1ccccc1N1CCN(Cc2ccc(C#CCO)s2)C(C)C1 (configuration not stated) | 76.9% (active)
75 | O=C(Nc1ccc(Oc2ccccc2F)cc1)C1CCN(C(=O)CCc2ccccc2)CC1 | 90.6% (active)
76 | O=C(CCS(=O)(=O)c1ccc(Cl)cc1)NCCC1=CCCCC1 | 79% (active)
77 | COc1cccc2c1CCCC2CCCN1CCN(C2CCCCC2)CC1 (configuration not stated) | 98.3% (active)
78 | Cn1ncc2c(N3CCC(OCc4cccnc4)CC3)nc(C(C)(C)C)nc21 | 85.9% (active)

Row | SMILES | inhibition
79 | OCCC#Cc1ccc(CN2CCCC(CO)(Cc3ccccc3)C2)cc1 (configuration not stated) | 69.2% (active)
80 | S=c1nnc2c3ccccc3[nH]c2n1CCc1ccccc1 | 18%
81 | CCOc1ccc(N2C(=O)C3N=NN(Cc4cc(C)ccc4C)C3C2=O)cc1 (configuration not stated) | 61.5% (active)
82 | CCCCN(C)C(=O)c1ccc(Nc2nc(C(N)COCc3ccccc3)cs2)nc1 (configuration not stated) | 64.2% (active)
83 | Cc1ccc(-c2nnc(SCC(=O)NC3CC3)o2)cc1 | -24.4%
84 | CCOC(=O)c1cnn(Cc2ccc(C)cc2)c1N | 71.9% (active)
85 | CCOc1ccc(OCCCOc2ccc([N+](=O)[O-])cc2)cc1 | 23%
86 | CSc1ncc(CNCCc2cccc(Cl)c2)c(N2CCCC(C)C2)n1 (configuration not stated) | 18%
87 | CC(OC(=O)c1ccc(OCC2CCCO2)cc1)C(=O)Nc1nc(-c2ccc(F)c(F)c2)cs1 (configuration not stated) | 100% (active)
88 | Cc1ccccc1C(c1ncccc1C)N(C)C(=O)C1CCN(CCCOc2ccc(F)cc2)CC1 (configuration not stated) | 60.1% (active)
89 | S=C(NCCc1ccccc1)NC1CCSc2ccccc21 (configuration not stated) | 31.4%
90 | Cc1ccc(OCC(=O)NC2CCCC(C)C2C)cc1 (configuration not stated) | 60% (active)
91 | COc1ccc(OCCSc2nnnn2C2CCCCC2)cc1 | -35.2%
92 | Cc1cc2nc(CN(C)Cc3nc(Cc4cccc(C(F)(F)F)c4)no3)[nH]c2cc1C | inactive
93 | Cc1c2ccccc2[nH]c2c1oc1cc(=O)ccc12 | 97.4% (active)
94 | CC1Cc2cc(CNC(=O)c3cc(C(C)C)nn3C)ccc2O1 (configuration not stated) | 3.55%
95 | Cc1nc(-c2c[nH]c(C(=O)NC3CCC4CCCC4C3)c2)cs1 (configuration not stated) | 87.9% (active)
96 | Clc1ccc(-c2nc(NCCN3CCOCC3)c3ccc(Cl)cc3n2)cc1 | 47.7%
97 | CC(C)Oc1ccc(CCNC(=O)c2cc(COc3ccc(F)c(F)c3)on2)cc1 | inactive
98 | Oc1[nH]c2c(Cl)cc(Cl)cc2c1N=Nc1nc2ccccc2o1 | 101% (active)
99 | CC(C)(Cc1ccc2ccccc2c1)NC[C@@H](O)COc1cccc(Cl)c1C#N | 87.4% (active)
100 | Cc1cc2cc(CNC(=S)Nc3ccccc3)ccc2n1C | 49.3%
101 | Cc1cc(Nc2cccc(=O)[nH]2)n(-c2ccc(Cl)c(Cl)c2)n1 | 49.9%
102 | CN(Cc1nc2scc(-c3ccco3)c2c(=O)[nH]1)C1CCCCC1 | -6.13%
